Calls of active or inactive are those of the source.
Assays:
[1] = test system: PRMT1 (protein arginine N-methyltransferase 1); test: small molecules binding arginine methyltransferase PRMT1 – biochemical, small-molecule microarray, 635 nm fluorescence, primary screen (AID 1088); conditions: higher = more signal;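 also: binding of Prmt1 protein to compounds spotted on small-molecule microarray slides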
[2] = growth effects on S. cerevisiae YJM789 – YJM789 clinical isolate, OD600, 24 h, basal, primary screen (AID 1089); conditions: higher = more signal, called active from +8 up or from −8 down;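 also: growth of clinical yeast isolate S. cerevisiae YJM 789 seeded 1000 cells per well; test concentration not given here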
[3] = S. pombe growth modifiers, basal conditions – strain 972, OD600, 24 h, no modulator, primary screen (AID 1090);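 also: basal condition with compound alone and no growth modifier present; test concentration not given here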; conditions: S. pombe 972 growth, higher = more signal, called active from +8 up or from −8 down
[4] = budding yeast growth modifiers under rapamycin – strain BY4716, OD600, 96 h, primary screen (AID 1091); also: test concentration not given here; conditions: S. cerevisiae BY4716 + rapamycin, higher = more signal, called active from +8 up or from −8 down
[5] = biological target: Torsin-1A-interacting protein 2 (Homo sapiens) (UniProt Q8NFQ8); test: small molecules binding lysate-expressed LULL1 – cell lysate, human LULL1 lysate, 635/667 nm fluorescence, primary screen (AID 1092); conditions: small-molecule microarray, hLULL1 lysate binding, 635 nm fluorescence; higher = more signal;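 also: probe is lysate of COS7 cells overexpressing human LULL1; score merges per-feature 667 nm fluorescence with signal-to-noise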
Chain of Torsin-1A-interacting protein 2 (Homo sapiens) (Q8NFQ8 whole entry, looked up): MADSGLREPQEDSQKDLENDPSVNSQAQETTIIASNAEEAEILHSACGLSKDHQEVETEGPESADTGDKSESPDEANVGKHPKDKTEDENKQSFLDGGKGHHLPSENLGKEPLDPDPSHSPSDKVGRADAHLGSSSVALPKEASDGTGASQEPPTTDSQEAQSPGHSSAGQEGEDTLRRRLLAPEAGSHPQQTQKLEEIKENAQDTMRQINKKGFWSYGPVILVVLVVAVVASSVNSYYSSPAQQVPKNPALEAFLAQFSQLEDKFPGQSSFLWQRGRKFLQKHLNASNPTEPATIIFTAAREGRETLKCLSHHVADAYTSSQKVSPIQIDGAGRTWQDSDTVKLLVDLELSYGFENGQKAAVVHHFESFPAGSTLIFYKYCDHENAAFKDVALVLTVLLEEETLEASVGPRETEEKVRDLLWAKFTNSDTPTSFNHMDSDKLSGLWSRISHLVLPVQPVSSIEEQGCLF

[6] = optical density change of DRC41 E. coli – strain DRC41, OD650, 24 h, E. coli filamentation project, primary screen (AID 1093);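 also: MC1000 strain lacking acrAB efflux and sulA so SOS filamentation is blocked; test concentration not given here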; conditions: E. coli DRC41 growth, higher = more signal, called active from +8 up or from −8 down
[7] = probe aLefty2 binding to arrayed compounds – biochemical, biotinylated probe, 635/667 nm fluorescence, primary screen (AID 1094); conditions: small-molecule microarray, higher = more signal;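 also: score merges spot fluorescence near 667 nm with spot signal-to-noise ratio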
[8] = test system: Noggin (protein binding on small-molecule microarray); test: small molecules binding Noggin protein – biochemical, 635/667 nm fluorescence, primary screen (AID 1095); conditions: 635 nm fluorescence, higher = more signal;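 also: score merges 667 nm feature fluorescence with signal to noise over triplicate slides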
[9] = biological target: Neurogenic locus notch homolog protein 3 (Homo sapiens) (UniProt Q9UM47); test: small molecules binding NOTCH3 protein – biochemical, 635/667 nm fluorescence, primary screen (AID 1096); conditions: small-molecule microarray, 635 nm fluorescence, higher = more signal
Chain of Neurogenic locus notch homolog protein 3 (Homo sapiens) (Q9UM47 whole entry, looked up): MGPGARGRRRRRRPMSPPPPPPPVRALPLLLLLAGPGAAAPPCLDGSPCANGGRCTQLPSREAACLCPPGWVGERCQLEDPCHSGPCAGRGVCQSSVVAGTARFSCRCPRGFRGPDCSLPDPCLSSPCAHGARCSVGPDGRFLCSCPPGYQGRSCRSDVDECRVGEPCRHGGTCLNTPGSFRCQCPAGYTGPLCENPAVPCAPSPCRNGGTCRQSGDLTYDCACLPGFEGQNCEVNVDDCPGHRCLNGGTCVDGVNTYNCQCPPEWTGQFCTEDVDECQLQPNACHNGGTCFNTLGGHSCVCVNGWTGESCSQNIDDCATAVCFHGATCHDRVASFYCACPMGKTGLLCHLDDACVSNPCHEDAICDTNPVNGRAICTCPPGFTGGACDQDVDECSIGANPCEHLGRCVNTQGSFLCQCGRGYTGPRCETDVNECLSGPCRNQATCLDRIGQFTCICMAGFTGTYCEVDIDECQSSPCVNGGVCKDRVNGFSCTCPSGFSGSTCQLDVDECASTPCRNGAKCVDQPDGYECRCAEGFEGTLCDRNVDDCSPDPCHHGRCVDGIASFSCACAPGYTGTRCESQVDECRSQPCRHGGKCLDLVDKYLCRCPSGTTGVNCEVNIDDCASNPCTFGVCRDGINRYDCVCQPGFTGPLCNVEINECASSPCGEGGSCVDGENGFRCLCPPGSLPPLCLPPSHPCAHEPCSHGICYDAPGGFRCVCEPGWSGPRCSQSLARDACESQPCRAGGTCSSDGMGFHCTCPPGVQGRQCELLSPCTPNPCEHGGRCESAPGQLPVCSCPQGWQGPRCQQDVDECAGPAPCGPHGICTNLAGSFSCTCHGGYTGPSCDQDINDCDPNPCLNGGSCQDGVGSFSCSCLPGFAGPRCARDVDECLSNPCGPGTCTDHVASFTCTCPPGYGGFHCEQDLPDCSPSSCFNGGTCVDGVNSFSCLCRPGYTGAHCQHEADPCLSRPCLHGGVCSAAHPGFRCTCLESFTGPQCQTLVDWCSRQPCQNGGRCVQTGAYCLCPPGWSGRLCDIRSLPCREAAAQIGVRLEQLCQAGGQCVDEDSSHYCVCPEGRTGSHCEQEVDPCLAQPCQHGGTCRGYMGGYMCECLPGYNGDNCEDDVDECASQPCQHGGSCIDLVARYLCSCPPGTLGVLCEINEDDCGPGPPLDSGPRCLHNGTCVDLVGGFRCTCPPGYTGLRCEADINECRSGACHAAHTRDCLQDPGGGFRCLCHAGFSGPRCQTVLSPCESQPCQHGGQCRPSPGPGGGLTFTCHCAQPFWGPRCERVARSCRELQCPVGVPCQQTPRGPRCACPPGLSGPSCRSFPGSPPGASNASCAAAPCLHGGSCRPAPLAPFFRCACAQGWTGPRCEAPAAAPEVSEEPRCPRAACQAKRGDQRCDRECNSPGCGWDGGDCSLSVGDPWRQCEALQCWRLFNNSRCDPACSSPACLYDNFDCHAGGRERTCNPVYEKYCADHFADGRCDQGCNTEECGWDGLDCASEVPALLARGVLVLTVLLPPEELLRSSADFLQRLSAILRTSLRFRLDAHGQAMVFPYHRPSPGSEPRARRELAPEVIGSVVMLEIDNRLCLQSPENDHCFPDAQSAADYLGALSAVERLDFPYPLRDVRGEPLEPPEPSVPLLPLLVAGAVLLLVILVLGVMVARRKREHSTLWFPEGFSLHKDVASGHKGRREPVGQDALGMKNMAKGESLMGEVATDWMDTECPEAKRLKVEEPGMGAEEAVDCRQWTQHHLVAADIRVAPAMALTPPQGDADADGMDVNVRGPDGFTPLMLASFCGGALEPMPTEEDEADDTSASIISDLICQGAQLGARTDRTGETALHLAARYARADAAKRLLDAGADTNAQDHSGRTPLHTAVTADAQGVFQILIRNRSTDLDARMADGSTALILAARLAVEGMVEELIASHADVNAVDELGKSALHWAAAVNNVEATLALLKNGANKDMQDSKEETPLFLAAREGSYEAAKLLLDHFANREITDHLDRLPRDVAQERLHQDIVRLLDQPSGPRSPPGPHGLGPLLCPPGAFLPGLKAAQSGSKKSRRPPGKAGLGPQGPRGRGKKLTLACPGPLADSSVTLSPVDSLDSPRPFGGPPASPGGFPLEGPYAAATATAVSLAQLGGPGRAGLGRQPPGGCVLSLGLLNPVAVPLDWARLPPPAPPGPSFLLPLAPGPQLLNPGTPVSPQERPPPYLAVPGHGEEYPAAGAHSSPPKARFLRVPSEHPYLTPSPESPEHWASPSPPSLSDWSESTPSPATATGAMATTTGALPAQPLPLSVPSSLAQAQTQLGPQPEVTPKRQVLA

[10] = probe aEGFR binding to arrayed compounds – biochemical, biotinylated probe, 635/667 nm fluorescence, primary screen (AID 1097); conditions: small-molecule microarray, higher = more signal;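 also: probe is a biotinylated anti-EGFR antibody binding compounds printed on slides; score combines fluorescence near 667 nm and signal to noise of each spot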
[11] = test system: Plasmodium falciparum Sir2 (PF13_0152, Sir2A); test: Plasmodium falciparum Sir2A binding compounds – biochemical, small-molecule microarray, 635 nm fluorescence, primary screen (AID 1098); conditions: fluorescence 635 nm, higher = more signal;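 also: score merges spot fluorescence intensity with its signal-to-noise ratio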
[12] = probe aDKK1 binding to arrayed compounds – biochemical, biotinylated probe, 635/667 nm fluorescence, primary screen (AID 1099); conditions: small-molecule microarray, higher = more signal;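 also: score merges 667nm spot fluorescence with signal to noise across triplicate slides; reference of the scale not given here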
[13] = probe aCHRDL2 binding to arrayed compounds – biochemical, biotinylated probe, 635/667 nm fluorescence, primary screen (AID 1100); conditions: small-molecule microarray, higher = more signal
[14] = change in splice reporter luminescence, either direction, cell-based, HEK293, spliceosome inhibition project, primary screen (AID 1101); conditions: HEK293 splicing luciferase reporter, 24 h, higher = more signal, called active from +8 up or from −8 down;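 also: HEK293 cells carrying a splicing-competent luciferase reporter gene; test concentration not given here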
[15] = biological target: Fibroblast growth factor 10 (Homo sapiens) (UniProt O15520); test: compounds binding fibroblast growth factor 10 – biochemical, small-molecule microarray, 635 nm fluorescence, primary screen (AID 1102); conditions: FGF10 binding, fluorescence 635 nm, higher = more signal
Chain of Fibroblast growth factor 10 (Homo sapiens) (O15520 whole entry, looked up): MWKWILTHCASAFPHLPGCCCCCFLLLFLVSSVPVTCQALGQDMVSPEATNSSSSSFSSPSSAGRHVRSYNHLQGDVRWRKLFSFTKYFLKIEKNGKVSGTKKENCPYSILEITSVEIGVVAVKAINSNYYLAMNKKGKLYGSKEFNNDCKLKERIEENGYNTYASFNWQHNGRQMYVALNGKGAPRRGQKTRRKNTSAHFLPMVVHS

[16] = test system: glycogen synthase kinase-3 (GSK3A per assay name; protocol says GSK3B); test: compounds binding glycogen synthase kinase-3 – biochemical, small-molecule microarray, 635 nm fluorescence, GSK3A, primary screen (AID 1103); conditions: fluorescence 635 nm, higher = more signal; also: the record names both GSK3A and GSK3B
[17] = biological target: Epidermal growth factor receptor (Homo sapiens) (UniProt P00533); test: compounds binding epidermal growth factor receptor – biochemical, small-molecule microarray, 635 nm fluorescence, primary screen (AID 1104); conditions: EGFR binding, higher = more signal;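 also: score merges 667 nm emission intensity with spot signal to noise over triplicate slides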
Chain of Epidermal growth factor receptor (Homo sapiens) (P00533 whole entry, looked up): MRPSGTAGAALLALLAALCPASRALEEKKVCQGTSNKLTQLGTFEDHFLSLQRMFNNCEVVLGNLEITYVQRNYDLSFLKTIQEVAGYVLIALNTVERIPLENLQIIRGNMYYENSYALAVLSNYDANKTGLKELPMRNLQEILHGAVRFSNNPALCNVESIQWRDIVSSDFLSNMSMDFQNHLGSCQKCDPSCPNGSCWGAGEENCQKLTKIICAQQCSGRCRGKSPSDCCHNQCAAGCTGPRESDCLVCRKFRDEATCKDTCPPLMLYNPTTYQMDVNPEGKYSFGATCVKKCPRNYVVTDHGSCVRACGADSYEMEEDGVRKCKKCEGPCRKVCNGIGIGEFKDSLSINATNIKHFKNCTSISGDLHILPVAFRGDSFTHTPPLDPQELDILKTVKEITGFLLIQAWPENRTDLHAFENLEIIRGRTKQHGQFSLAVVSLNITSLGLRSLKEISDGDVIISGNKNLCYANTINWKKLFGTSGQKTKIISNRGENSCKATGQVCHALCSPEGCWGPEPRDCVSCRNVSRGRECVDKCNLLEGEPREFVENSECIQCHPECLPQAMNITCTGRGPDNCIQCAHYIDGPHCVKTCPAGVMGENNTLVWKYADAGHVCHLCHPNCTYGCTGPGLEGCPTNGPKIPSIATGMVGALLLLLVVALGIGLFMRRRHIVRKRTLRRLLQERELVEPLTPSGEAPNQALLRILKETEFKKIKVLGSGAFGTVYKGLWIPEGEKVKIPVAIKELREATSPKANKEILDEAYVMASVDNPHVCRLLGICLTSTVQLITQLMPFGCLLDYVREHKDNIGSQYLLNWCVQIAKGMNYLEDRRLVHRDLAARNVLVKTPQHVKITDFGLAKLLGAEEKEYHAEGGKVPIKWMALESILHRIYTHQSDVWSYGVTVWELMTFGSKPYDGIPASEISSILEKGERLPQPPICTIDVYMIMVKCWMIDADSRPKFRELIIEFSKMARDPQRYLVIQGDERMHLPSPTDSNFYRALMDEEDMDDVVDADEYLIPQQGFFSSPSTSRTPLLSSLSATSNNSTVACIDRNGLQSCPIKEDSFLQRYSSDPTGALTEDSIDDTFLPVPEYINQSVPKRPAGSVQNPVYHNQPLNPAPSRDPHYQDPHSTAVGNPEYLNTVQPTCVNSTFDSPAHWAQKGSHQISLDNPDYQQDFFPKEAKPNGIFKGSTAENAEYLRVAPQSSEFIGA

[18] = biological target: Follistatin-related protein 3 (Homo sapiens) (UniProt O95633); test: compounds binding follistatin-related protein 3 – biochemical, small-molecule microarray, 635 nm fluorescence, primary screen (AID 1105); conditions: FSTL3 binding, higher = more signal;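 also: score merges emission near 667 nm and signal to noise per printed spot across three slides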
Chain of Follistatin-related protein 3 (Homo sapiens) (O95633 whole entry, looked up): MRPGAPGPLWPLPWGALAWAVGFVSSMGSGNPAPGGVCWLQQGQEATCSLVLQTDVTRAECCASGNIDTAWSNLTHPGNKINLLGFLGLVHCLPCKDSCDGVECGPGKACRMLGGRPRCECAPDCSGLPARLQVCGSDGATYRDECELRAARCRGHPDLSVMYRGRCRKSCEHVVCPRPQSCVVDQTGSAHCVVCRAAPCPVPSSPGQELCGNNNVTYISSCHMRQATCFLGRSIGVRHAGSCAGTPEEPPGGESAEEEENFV

[19] = biological target: Dickkopf-related protein 1 (Homo sapiens) (UniProt O94907); test: small molecules binding DKK1 protein – biochemical, small-molecule microarray, 635 nm fluorescence scan, primary screen (AID 1106); conditions: higher = more signal;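 also: score merges emission near 667 nm with signal to noise over three replicate slides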
Chain of Dickkopf-related protein 1 (Homo sapiens) (O94907 whole entry, looked up): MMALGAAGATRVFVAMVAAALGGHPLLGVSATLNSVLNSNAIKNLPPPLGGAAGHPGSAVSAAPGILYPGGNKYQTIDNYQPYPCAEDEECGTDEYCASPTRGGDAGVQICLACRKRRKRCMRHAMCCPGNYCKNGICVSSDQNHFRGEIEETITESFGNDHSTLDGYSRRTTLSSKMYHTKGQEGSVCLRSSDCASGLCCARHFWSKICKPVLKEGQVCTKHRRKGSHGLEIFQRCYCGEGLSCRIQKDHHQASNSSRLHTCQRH

[20] = test system: Inhibin beta A chain (activin A); test: small molecules binding activin A – biochemical, small-molecule microarray, 635 nm fluorescence scan, primary screen (AID 1107); conditions: INHBA, higher = more signal;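 also: mouse activin A protein probed at 4.33 µg/mL on printed slides; score merges bound-protein fluorescence near 667 nm with spot signal-to-noise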

COCCOC(=O)N1C(=O)[C@@]2(c3cc(C#CCNC(N)=O)ccc31)[C@H](c1ccc(O)cc1)N1[C@H](c3ccccc3)[C@H](c3ccccc3)OC(=O)[C@H]1[C@@H]2C(=O)N1CCN(c2ncccn2)CC1
composite z-score [1]: 1.42
z-score [2]: 1.74 (inactive)
z-score [3]: 1.94 (inactive)
z-score [4]: 4.35 (inactive)
composite z-score [5]: 3
z-score [6]: -0.561 (inactive)
composite z-score [7]: 0.24
composite z-score [8]: 0.96
composite z-score [9]: 1.15
composite z-score [10]: 0.187
composite z-score [11]: 1.55
composite z-score [12]: 0.607
composite z-score [13]: 0.762
z-score [14]: 0.41 (inactive)
composite z-score [15]: 0.811
composite z-score [16]: 0.907
composite z-score [17]: 0.279
composite z-score [18]: 0.751
composite z-score [19]: 0.0805
composite z-score [20]: 0.311

CC(C)C[C@@H]1NC(=O)[C@H]2C[C@@H](C(=O)NCCCCCN)[C@@H](c3cccc(OCCO)c3)N2C1=O
composite z-score [1]: 0.808
z-score [2]: -3.54 (inactive)
z-score [3]: -0.726 (inactive)
z-score [4]: -1.04 (inactive)
composite z-score [5]: 0.872
z-score [6]: 0.545 (inactive)
composite z-score [7]: 0.13
composite z-score [8]: -0.993
composite z-score [9]: 0.135
composite z-score [10]: -0.14
composite z-score [11]: 0.481
composite z-score [12]: 0.206
composite z-score [13]: 0.235
z-score [14]: -1.76 (inactive)
composite z-score [15]: -0.361
composite z-score [16]: -0.389
composite z-score [17]: 0.125
composite z-score [18]: -0.348
composite z-score [19]: 0.183
composite z-score [20]: -0.762

O=C(N1CCOCC1)[C@@]1(CCS(=O)(=O)c2ccccc2)N=C(c2ccc(OCCCO)cc2)O[C@H]1c1ccccc1
composite z-score [1]: 1.44
z-score [2]: 0.487 (inactive)
z-score [3]: 0.395 (inactive)
z-score [4]: -0.0156 (inactive)
composite z-score [5]: 3.56
z-score [6]: 0.746 (inactive)
composite z-score [7]: 0.352
composite z-score [8]: 0.136
composite z-score [9]: 1.15
composite z-score [10]: 0.156
composite z-score [11]: 1.64
composite z-score [12]: 1.42
composite z-score [13]: 1.33
z-score [14]: 2.21 (inactive)
composite z-score [15]: 0.646
composite z-score [16]: 1.22
composite z-score [17]: -0.412
composite z-score [18]: 0.424
composite z-score [19]: -0.383
composite z-score [20]: 0.382

CCCCCCCCCCC(O)C1C=CC2C(=O)N(C)C(=O)C2N1Nc1cc(OC)c(OC)c(OC)c1 (stereo not given)
composite z-score [1]: -0.415
z-score [2]: 0.692 (inactive)
z-score [3]: 0.134 (inactive)
z-score [4]: -1.17 (inactive)
composite z-score [5]: 1.54
z-score [6]: -1.74 (inactive)
composite z-score [7]: -0.161
composite z-score [8]: -1.3
composite z-score [9]: -0.713
composite z-score [10]: -0.189
composite z-score [11]: 1.05
composite z-score [12]: 0.571
composite z-score [13]: 0.858
z-score [14]: 0.271 (inactive)
composite z-score [15]: -0.471
composite z-score [16]: -1.29
composite z-score [17]: -0.637
composite z-score [18]: -1.29
composite z-score [19]: -0.939
composite z-score [20]: 1.18

COCCOC(=O)N1C(=O)[C@@]2(c3cc(C#CCC(C(=O)OC)C(=O)OC)ccc31)[C@H](C(=O)NC[C@H](O)c1ccccc1)[C@H]1C(=O)O[C@H](c3ccccc3)[C@H](c3ccccc3)N1[C@@H]2c1ccc(O)cc1
composite z-score [1]: 1.36
z-score [2]: 1.05 (inactive)
z-score [3]: 1.37 (inactive)
z-score [4]: 0.174 (inactive)
composite z-score [5]: 2.78
z-score [6]: -0.377 (inactive)
composite z-score [7]: -0.0845
composite z-score [8]: -1.08
composite z-score [9]: 0.687
composite z-score [10]: -0.0828
composite z-score [11]: 1.17
composite z-score [12]: -0.0319
composite z-score [13]: 0.521
z-score [14]: 0.556 (inactive)
composite z-score [15]: 0.923
composite z-score [16]: 1.22
composite z-score [17]: -0.239
composite z-score [18]: 0.186
composite z-score [19]: -0.224
composite z-score [20]: -0.29

CCOC(=O)C1=C[C@@H](c2ccccc2)N(S(=O)(=O)c2ccc(C)cc2)[C@H]1c1ccccc1
composite z-score [1]: 0.712
z-score [2]: -1.27 (inactive)
z-score [3]: 0.517 (inactive)
z-score [4]: 0.958 (inactive)
composite z-score [5]: 0.91
z-score [6]: 0.6 (inactive)
composite z-score [7]: -0.0113
composite z-score [8]: 0.0762
composite z-score [9]: 0.552
composite z-score [10]: -0.112
composite z-score [11]: 0.394
composite z-score [12]: 0.0612
composite z-score [13]: 0.753
z-score [14]: -0.924 (inactive)
composite z-score [15]: -0.0005
composite z-score [16]: -0.193
composite z-score [17]: 0.0794
composite z-score [18]: -0.0021
composite z-score [19]: -0.399
composite z-score [20]: 1.46

COc1ccc(C(=O)Nc2cccc(CN3C(=O)[C@]4(O[C@H](CCn5cc([C@H](O)c6ccccc6)nn5)[C@@H]([Si](C)(C)c5ccc(OC)cc5)[C@@H]4C)c4ccccc43)c2)cc1
composite z-score [1]: 0.682
z-score [2]: -0.228 (inactive)
z-score [3]: -1.99 (inactive)
z-score [4]: 0.678 (inactive)
composite z-score [5]: 1.38
z-score [6]: 1.48 (inactive)
composite z-score [7]: -0.0674
composite z-score [8]: 0.383
composite z-score [9]: 0.889
composite z-score [10]: -0.128
composite z-score [11]: 0.758
composite z-score [12]: 0.224
composite z-score [13]: 0.265
z-score [14]: -2.49 (inactive)
composite z-score [15]: 0.26
composite z-score [16]: -0.266
composite z-score [17]: -0.339
composite z-score [18]: 0.31
composite z-score [19]: -0.132
composite z-score [20]: 1.41

CC(C)CNC(=O)[C@@]1(c2ccc([N+](=O)[O-])cc2)CC(=O)N(C2CCCCC2)[C@@H]1c1ccc(CO)cc1
composite z-score [1]: 0.566
z-score [2]: -0.563 (inactive)
z-score [3]: -0.514 (inactive)
z-score [4]: -0.548 (inactive)
composite z-score [5]: 2.54
z-score [6]: 0.861 (inactive)
composite z-score [7]: 0.136
composite z-score [8]: -0.318
composite z-score [9]: -0.0858
composite z-score [10]: -0.0989
composite z-score [11]: 0.388
composite z-score [12]: 0.368
composite z-score [13]: 0.453
z-score [14]: -0.472 (inactive)
composite z-score [15]: 0.735
composite z-score [16]: 0.484
composite z-score [17]: 0.103
composite z-score [18]: 0.0017
composite z-score [19]: -0.362
composite z-score [20]: 0.517

O=C1C2C=CC(C(O)c3ccc4c(c3)OCO4)N(Nc3ccccc3)C2C(=O)N1c1ccccc1 (stereo not given)
composite z-score [1]: 1.46
z-score [2]: -0.293 (inactive)
z-score [3]: 0.292 (inactive)
z-score [4]: 0.593 (inactive)
composite z-score [5]: 3.05
z-score [6]: -0.784 (inactive)
composite z-score [7]: 0.266
composite z-score [8]: -0.0526
composite z-score [9]: 1.1
composite z-score [10]: 0.11
composite z-score [11]: 1.41
composite z-score [12]: 0.45
composite z-score [13]: 1.09
z-score [14]: 0.243 (inactive)
composite z-score [15]: 0.781
composite z-score [16]: -0.157
composite z-score [17]: -0.0637
composite z-score [18]: 0.71
composite z-score [19]: -0.541
composite z-score [20]: 0.477

NC(=O)NCC#Cc1ccc2c(c1)[C@]1(C(=O)N2)[C@H](C(=O)N2CCN(c3ncccn3)CC2)[C@H]2C(=O)O[C@H](c3ccccc3)[C@H](c3ccccc3)N2[C@@H]1c1ccc(OCCO)cc1
composite z-score [1]: 1.18
z-score [2]: 2.47 (inactive)
z-score [3]: 2.31 (inactive)
z-score [4]: 5.27 (inactive)
composite z-score [5]: 1.89
z-score [6]: 1.37 (inactive)
composite z-score [7]: -0.0321
composite z-score [8]: 0.513
composite z-score [9]: 1.13
composite z-score [10]: -0.0271
composite z-score [11]: 0.695
composite z-score [12]: 0.23
composite z-score [13]: 0.433
z-score [14]: -0.245 (inactive)
composite z-score [15]: 0.766
composite z-score [16]: -0.364
composite z-score [17]: 0.669
composite z-score [18]: 1.08
composite z-score [19]: 0.151
composite z-score [20]: 0.926

— PubChem BioAssay
